Assay results reported in PubChem BioAssay (NCI).
“And” between values parts separate entries of the source, which are not always exact repeats. Identical values can stand only once. About 83,000 compounds went through this panel and 20% of them were active in at least one assay; those are over-represented in the sample as a whole.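 Percent growth is the endpoint: 0 to 100 indicates growth inhibition (40 means 60% inhibition), 0 means no net growth, and negative values indicate cell death.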 The source made the active and inactive calls. The calls were made as follows: active = growth percent below 10; inactive = the rest.

Assays:
Assay in all cases: NCI-60 one-dose screen, 48 h (100 = growth as untreated, 0 = no growth, -100 = all killed)
Conditions in all cases: 10 µM unless noted
SR leukemia = tested on: SR leukemia
RPMI-8226 leukemia = tested on: RPMI-8226 leukemia
OVCAR-8 ovarian = tested on: OVCAR-8 ovarian
OVCAR-5 ovarian = tested on: OVCAR-5 ovarian
OVCAR-4 ovarian = tested on: OVCAR-4 ovarian
SK-OV-3 ovarian = tested on: SK-OV-3 ovarian
IGROV1 ovarian = tested on: IGROV1 ovarian
OVCAR-3 ovarian = tested on: OVCAR-3 ovarian
HS 578T breast = tested on: HS 578T breast
NCI/ADR-RES ovarian = tested on: NCI/ADR-RES ovarian

Measured: growth

O=c1[nH]c2ccccc2cc1COc1ccc(Nc2nccc(-c3ccc(Cl)cc3)n2)cc1
inactive: SR leukemia 103% | RPMI-8226 leukemia 108% | OVCAR-8 ovarian 102% | OVCAR-5 ovarian 106% | OVCAR-4 ovarian 95.6% | SK-OV-3 ovarian 94.5% | IGROV1 ovarian 102% | OVCAR-3 ovarian 138% | HS 578T breast 85.7% | NCI/ADR-RES ovarian 101%

CCC(=O)c1c2c(c3ccc4c5ccccc5ccc4n13)C(=O)c1ccccc1C2=O
inactive: SR leukemia 71.8% | RPMI-8226 leukemia 95.8% | OVCAR-8 ovarian 96.1% | OVCAR-5 ovarian 122% | OVCAR-4 ovarian 88.2% | SK-OV-3 ovarian 105% | IGROV1 ovarian 75.6% | OVCAR-3 ovarian 75.9% | HS 578T breast 96.7% | NCI/ADR-RES ovarian 90.8%

COc1ccc2c(c1)C(Sc1ccc(F)cc1)c1c(nc(N)c(C#N)c1N)O2 (stereo not given)
inactive: SR leukemia 38% | RPMI-8226 leukemia 71.7% | OVCAR-8 ovarian 90.1% | OVCAR-5 ovarian 122% | OVCAR-4 ovarian 97.8% | SK-OV-3 ovarian 122% | IGROV1 ovarian 70.6% | OVCAR-3 ovarian 128% | HS 578T breast 85.5% | NCI/ADR-RES ovarian 95.3%

NNc1ncnc2sc3c(c12)CCN(Cc1ccccc1)C3
inactive: SR leukemia 40.1% | RPMI-8226 leukemia 39.3% | OVCAR-8 ovarian 20% | OVCAR-5 ovarian 70.6% | OVCAR-4 ovarian 28.6% | SK-OV-3 ovarian 72.3% | IGROV1 ovarian 83.2% | OVCAR-3 ovarian 13.4% | HS 578T breast 72.3% | NCI/ADR-RES ovarian 35.3%

C[C@H](NC(=O)c1ccc2c(-c3ccc(C(F)(F)F)cc3)cccc2c1)c1ccccn1
inactive: SR leukemia 33.3% | RPMI-8226 leukemia 21.4% | OVCAR-8 ovarian 44.7% | OVCAR-5 ovarian 75.2% | OVCAR-4 ovarian 42% | SK-OV-3 ovarian 64% | IGROV1 ovarian 55.8% | OVCAR-3 ovarian 45.6% | HS 578T breast 53.2% | NCI/ADR-RES ovarian 32.5%

c1ccc(CSc2nnc(-c3ccc4nc(-c5ccccc5)[nH]c4c3)o2)cc1
active: OVCAR-8 ovarian -23.2% | OVCAR-4 ovarian -43.7% | HS 578T breast -1.88% | NCI/ADR-RES ovarian -40.3%
inactive: SR leukemia 63.6% | RPMI-8226 leukemia 36.7% | OVCAR-5 ovarian 75.3% | SK-OV-3 ovarian 87% | IGROV1 ovarian 63.6% | OVCAR-3 ovarian 27.4%

COC(=O)c1cc(C(C)=O)n2c3ccccc3c3ccccc3c12
inactive: SR leukemia 64.7% | RPMI-8226 leukemia 87.7% | OVCAR-8 ovarian 50.5% | OVCAR-5 ovarian 92.6% | OVCAR-4 ovarian 44.3% | SK-OV-3 ovarian 99.3% | IGROV1 ovarian 41.5% | OVCAR-3 ovarian 73.4% | HS 578T breast 29.8% | NCI/ADR-RES ovarian 44.6%

Nc1nn2c(-c3cc4cc(Br)ccc4oc3=O)ccnc2c1N=Nc1ccc(S(N)(=O)=O)cc1
inactive: SR leukemia 74.4% | RPMI-8226 leukemia 109% | OVCAR-8 ovarian 79% | OVCAR-5 ovarian 112% | OVCAR-4 ovarian 100% | SK-OV-3 ovarian 58.9% | IGROV1 ovarian 93.1% | OVCAR-3 ovarian 103% | HS 578T breast 102% | NCI/ADR-RES ovarian 103%

COc1ccc(NC(=O)Nc2nc3ccc([N+](=O)[O-])cc3s2)cc1
inactive: OVCAR-8 ovarian 17.1% | OVCAR-5 ovarian 60.4% | OVCAR-4 ovarian 15.2% | SK-OV-3 ovarian 58.6% | IGROV1 ovarian 26.4% | OVCAR-3 ovarian 18%
active: SR leukemia 5.15% | RPMI-8226 leukemia -2.91% | HS 578T breast 5.84% | NCI/ADR-RES ovarian -1.49%

Cc1nn(-c2ccccc2)c2ncn(CC(=O)N/N=C/c3ccccc3O)c(=O)c12
inactive: SR leukemia 13.3% | RPMI-8226 leukemia 45.4% | OVCAR-8 ovarian 19.7% | OVCAR-5 ovarian 63.2% | OVCAR-4 ovarian 39.4% | SK-OV-3 ovarian 37.7% | IGROV1 ovarian 40.6% | OVCAR-3 ovarian 18% | HS 578T breast 54.9% | NCI/ADR-RES ovarian 23.3%

CC[C@]12C=CCN3CC[C@]4(C(=C(C(=O)OC)C1)Nc1cc(OC)c([C@@H]5[C@H]6O[C@H]6[C@@]6(CC)CC(C(=O)OC)=C7Nc8cc(OC)ccc8[C@@]78CCN5[C@@H]68)cc14)[C@@H]32
active: SR leukemia 5.93%
inactive: RPMI-8226 leukemia 24.2% | OVCAR-8 ovarian 53.1% | OVCAR-5 ovarian 93.2% | OVCAR-4 ovarian 59.8% | SK-OV-3 ovarian 116% | IGROV1 ovarian 64% | OVCAR-3 ovarian 55.8% | HS 578T breast 87.2% | NCI/ADR-RES ovarian 80.8%

Cc1ccc(S(=O)(=O)Nc2ccc(-c3ccc4c(c3)NC(=O)/C4=C\c3ccc[nH]3)cc2)cc1
active: SR leukemia -3.97%
inactive: RPMI-8226 leukemia 63.6% | OVCAR-8 ovarian 86.7% | OVCAR-5 ovarian 90.8% | OVCAR-4 ovarian 83.3% | SK-OV-3 ovarian 108% | IGROV1 ovarian 93.5% | OVCAR-3 ovarian 125% | HS 578T breast 92.2% | NCI/ADR-RES ovarian 89%

Cc1ccc(/C=C/C(=O)c2ccc(S(=O)(=O)NCCNc3nc(N(C)C)nc(N4CCOCC4)n3)cc2)cc1
active: SR leukemia -36.4% | RPMI-8226 leukemia -15.6%
inactive: OVCAR-8 ovarian 88.8% | OVCAR-5 ovarian 97.6% | OVCAR-4 ovarian 91.6% | SK-OV-3 ovarian 90.5% | IGROV1 ovarian 102% | OVCAR-3 ovarian 109% | HS 578T breast 97.9% | NCI/ADR-RES ovarian 86.2%

COc1cc(C=O)ccc1Oc1nc(Nc2ccc(F)cc2)nc(N(C)C)n1
inactive: RPMI-8226 leukemia 60% and 67% | OVCAR-8 ovarian 85.3% and 56.7% | OVCAR-5 ovarian 100% and 105% | OVCAR-4 ovarian 56.4% and 47.8% | SK-OV-3 ovarian 87.6% and 122% | IGROV1 ovarian 96.7% and 49.3% | OVCAR-3 ovarian 62.1% and 78.7% | HS 578T breast 85.5% and 41.5% | NCI/ADR-RES ovarian 81.7% and 54.3%
70.9% (inactive) and 6.2% (active): SR leukemia
